# An excerpt weighted towards active compounds, which were near 10% of everything screened.
# ALDH1A1 block: ALDH1A1 (human) enzyme inhibition | Potency, µM (series often up to 75.3 µM), for inactives: top-dose activity, negative = inhibition, most hits filed as inhibitors | AID 1030 | 220,000 tested, 7.3% active | Purified ALDH1A1, NADH fluorescence, propionaldehyde substrate | P00352;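 note: potency is the fitted concentration of half-maximal effect; plate controls were no enzyme wells and a reference inhibitor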
# Target sequence (P00352 whole entry, looked up): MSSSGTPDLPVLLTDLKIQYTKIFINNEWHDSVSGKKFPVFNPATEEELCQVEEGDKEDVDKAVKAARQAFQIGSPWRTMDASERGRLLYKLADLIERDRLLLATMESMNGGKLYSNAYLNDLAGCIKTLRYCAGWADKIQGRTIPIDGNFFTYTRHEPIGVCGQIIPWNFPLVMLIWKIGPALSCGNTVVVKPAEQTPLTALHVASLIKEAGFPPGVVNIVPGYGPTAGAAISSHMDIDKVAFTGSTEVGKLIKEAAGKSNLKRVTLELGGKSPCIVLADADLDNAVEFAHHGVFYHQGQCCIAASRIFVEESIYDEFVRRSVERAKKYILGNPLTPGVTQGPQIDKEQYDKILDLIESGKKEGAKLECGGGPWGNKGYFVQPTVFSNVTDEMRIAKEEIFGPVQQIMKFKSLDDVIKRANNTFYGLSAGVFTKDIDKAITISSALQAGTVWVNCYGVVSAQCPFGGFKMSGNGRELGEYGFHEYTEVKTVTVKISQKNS
# HPGD inh: blocks human HPGD enzyme activity. purified HPGD, NADH fluorescence kinetic, PGE2 substrate. P15428. Potency, µM, without a hit: at the top dose activity change, negative = inhibition, most hits filed as inhibitors. 150,000 tested, 4.3% active; note: potency is the fitted concentration of half-maximal effect
#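 NADH formation kinetics: reaction with 30 uM PGE2 and 1 mM NAD+ (final), 20 nM enzyme, Tris-HCl pH 8 with Tween 20, after 15 min compound preincubation at room temperature. Fluorescence change, last versus first of five reads.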
# KinaseGlo FLuc: blocks Kinase-Glo luciferase, a counter-screen artifact; Potency, µM (doses to about 38.3 µM), inactives show at the top dose activity change, negative = inhibition, hits mostly inhibitors; Kinase-Glo luciferase, ATP luminescence, 8 min; 200,000 tested, 0.28% active; active = well fitted inhibition curve with a large enough effect; inconclusive = small, poorly fitted or top-dose-only effect; note: potency is the fitted concentration of half-maximal effect; nearly all actives have a fitted effect of over 60% in size
#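 Luminescence was the read-out, taken after 8-minute incubation at ambient temperature. Luciferase turned over luciferin with 10 uM ATP in imidazole pH 7.2 buffer containing KCl, MgCl2, Tween 20 and BSA.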
# PNC assembly inh: inhibitors of perinucleolar compartment assembly. PC3M PTB-GFP, PNC prevalence imaging, 16 h; active compounds read low. activity change (PNC), negative = inhibition, % at 10 µM. 140,000 tested, 3.1% active;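 active = readout at or below -70, meaning at least 70% loss of cells showing the perinucleolar compartment, a nuclear body marking cancer cells; inconclusive = readout between -30 and a set limit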;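 note: plate controls were DMSO wells for no effect and camptothecin positive control wells for full effect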
#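 Read-out is percentage of cells bearing a perinucleolar compartment, from automated 20x imaging of fixed, Hoechst-stained PC3M PTB-GFP cells. Cells were seeded 4 h, then exposed 16 h to compound (23 nl of library stock) in duplicate plates.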
# Lamin A splicing: LMNA splicing modulation; 200,000 tested, 0.01% active; HeLa LMNA splicing GFP/RFP minigene ratio, 48 h; Potency, µM (highest dose often 46.1 µM), without a hit: at the highest dose ratio change, negative = inhibition, actives largely listed as inhibitors; active = well fitted inhibition curve with a large enough effect in the signal ratio, with a control signal flat, not every such curve was filed as active; inconclusive = small, poorly fitted or top-dose-only effect, or effect the other way, or a change in a side signal; the % refers to the signal ratio; note: potency is the fitted concentration of half-maximal effect
#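 S3 HeLa cells stably expressing lamin A-EGFP splicing minigene plus DsRed2, 600 cells/well, 48 h compound exposure at 37C. Laser-scanning cytometry; analysed as GFP (500-530 nm)/RFP (575-640 nm) total intensity ratio; 0.5% DMSO vehicle.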
# An asterisk follows results filed as active; ? = inconclusive; . = not tested or not shown; ! = a repeat was not active; [ ] = remark or other dose. Unless noted, calls come from the whole dose curve; as a rule, active = well fitted inhibition curve with a large enough effect (not every such curve was filed as active); inconclusive = small, poorly fitted or top-dose-only effect, or another doubt; inactive = no such curve, though single readings can be large or run the other way. Unless noted, % is set by controls: 0 for no effect and ±100 for the full control effect.
SMILES,ALDH1A1 block,HPGD inh,KinaseGlo FLuc,PNC assembly inh,Lamin A splicing
O=C1NCCCc2c1oc1cc(Br)c(O)c(Br)c21,4µM*,-23%,4%,-17,?
O=C(Nc1cc(Cl)ccc1Cl)C1(c2cccs2)CCOCC1,.,.,.,.,14%[46 µM]
COC(=O)c1ccc(N=NNc2ccccc2)cc1,?,25µM*,-3%,-21,-10%
NNC(=O)/C=C/c1ccc(Cl)cc1Cl,13µM*,.,5%,.,-17%[46 µM]
CCOc1ccc(NC(=O)CN2CCN(CC(=O)Nc3ccc4c(c3)OCO4)CC2)cc1,?,-7%,2%,?,8%
CC(C)(C)OC(=O)N1CCC(c2c(C(=O)NCCN3CCOCC3)cnn2-c2ccccc2)CC1,.,.,.,.,18%[46 µM]
Cc1cc(-c2csc(N)n2)c(C)n1CCC(C)C,?,-9%,13%,?,12%
Fc1cccc(Cl)c1Cn1nnc2c(N3CCC4(CC3)OCCO4)ncnc21,16µM*,-12%,-5%,?,?
C=CCN(CC=C)C(=O)C1CCC(C(=O)N(CC=C)CC=C)CC1 (stereo not drawn),-2%,-11%,-2%,-88*,-9%
CC(C)(C)OC(=O)N1CCC(c2c(C(=O)N3CCN(c4ccccc4F)CC3)cnn2C(C)(C)C)CC1,.,.,.,.,4%[46 µM]
O=C1CC(c2cccnc2)c2cc3c(cc2N1)OCO3 (stereo not drawn),12%,-8%,4%,23,-3%
O=c1c(-c2ccc(Cl)cc2)nc2cnc(Oc3ccccc3)nc2n1C1CC1,?,-11%,-6%,.,.
N#C/C(=C\c1ccc(F)cc1F)S(=O)(=O)c1ccccn1,-9%,.,.,.,?
COc1ccc(CCC(=O)NC2=NCCS2)cc1OC,12%,-1%,9%,-100*,-1%
O=C(Cc1ccc(Cl)cc1)NCc1ccccc1Cl,7%,.,-2%,.,9%[46 µM]
COC(C)=O,?,-2%,.,.,.
Cc1ccc(S(=O)(=O)NCCCNc2ccc([N+](=O)[O-])cc2)cc1,14µM*,.,4%,.,2%[46 µM]
COCCN(C)Cc1cn(-c2ccc(F)cc2F)nc1-c1ccccc1C,25µM*,.,-3%,.,.
O=C(NC1CC1)C1=C[C@H](c2ccc3c(c2)OCO3)C[C@H](OCc2ccc(CO)cc2)O1,-6%,.,.,.,.
COc1ccccc1C(=O)Nc1cccc(C(=O)OCc2cc(=O)n3nc(C)sc3n2)c1,.,.,.,.,5%[46 µM]
C/C=C/CSc1nc2c(c(=O)[nH]c(=O)n2C)n1Cc1ccc(C)cc1,10µM*,18µM*,2%,26,2%
CCN(CC)S(=O)(=O)c1cccc(C(=O)N/N=C/c2ccc(O)c(O)c2O)c1,8.9µM*,25µM*,-1%,12,-6%
CCN(CC)S(=O)(=O)c1cccc(-c2n[nH]c(=S)n2Cc2ccccc2)c1,7.1µM*,.,1%,.,-15%[46 µM]
O=C(CSc1n[nH]c(-c2ccccc2Cl)n1)N1CCN(c2ccccc2F)CC1,.,.,.,.,-9%[46 µM]
CC1(C(=O)O)COC(c2ccc([N+](=O)[O-])cc2)OC1 (stereo not drawn),-1%,-6%,4%,-24,-6%
SMILES,ALDH1A1 block,HPGD inh,KinaseGlo FLuc,PNC assembly inh,Lamin A splicing
COc1ccccc1NS(=O)(=O)c1cccc(C(=O)NN)c1,4µM*,-5%,-1%,-14,9%
CCOc1ccc(S(=O)(=O)Nc2ccc(S(=O)(=O)N3CCCCC3)cc2)cc1,2.2µM*,-5%,1%,1,-1%
COC(=O)C1=C(C)C(c2ccc(OC)cc2)NC(=O)N1 (stereo not drawn),8%,.,0%,.,.
O=C(CSc1ccc(Cl)cc1)NN=C1CCCCCC1,?,.,1%,.,26%[46 µM]
O=C(O)COc1ccccc1/C=C1\SC(=S)N(/N=C/c2ccccc2O)C1=O,?,8.9µM*,2%,-13,-11%
Cc1c(C(=O)N2CCN(CCc3ccccc3)CC2)oc2ccccc12,14µM*,-4%,0%,?,-1%
O=C(O)CCC(=O)N1CCCC1C(=O)O (stereo not drawn),-3%,-7%,-8%,.,?
O=C1C2C3C=CC(C3)C2C(=O)N1c1ccccc1 (stereo not drawn),-1%,-14%,-3%,-15,?
Cc1ccccc1-c1cc(-n2ccnc2)ncn1,8%,-7%,-1%,.,?
CN1CCN(C(=S)NC(=O)c2ccc(Cl)cc2)CC1,18µM*,.,0%,.,16%[46 µM]
Cc1nn(-c2ccccc2)c(C)c1C(=O)OCC(=O)NC12CC3CC(CC(C3)C1)C2,8.9µM*,-18%,-6%,2,-4%
Cc1cc2c(cc1S(=O)(=O)NCc1ccc(F)cc1)n(C)c(=O)c(=O)n2C,.,.,.,.,1%[46 µM]
Cc1cccc(CNC(=O)CN2C(=O)C3CCCCN3c3ccc(C(=O)N4CCCC4)cc32)c1 (stereo not drawn),.,.,.,.,10%[46 µM]
CC[C@H](C)[C@@H](NC(=O)O[C@@H]1C(=O)c2cc(Br)ccc2O[C@H]1c1ccc2c(c1)OCO2)C(=O)OC,25µM*!,-5%,0%,36,12%
CN(C)c1ccc(C(=O)/C=C/c2ccco2)cc1,8.9µM*,32µM*,-12%,-10,?
